Measured values taken from paper PMC7862700, “An all-to-all approach to the identification of sequence-specific readers for epigenetic DNA modifications on cytosine”.

Tests used:
Experiment in all cases: DAPPL (digital affinity profiling via proximity ligation, sequencing); 10 mM Tris-HCl pH 7.5, 50 mM NaCl, 1 mM DTT, 4% glycerol, room temperature, 30 min; GST-TFs on glutathione beads, 16-mer random dsDNA library, 0.1% formaldehyde crosslink after washing; high values mean tight binding
FEV = target: T1, FEV (Homo sapiens, UniProt Q99581 1-238); settings: protein: recombinant; tags: N-terminal GST; dsDNA, one strand shown
T1 sequence: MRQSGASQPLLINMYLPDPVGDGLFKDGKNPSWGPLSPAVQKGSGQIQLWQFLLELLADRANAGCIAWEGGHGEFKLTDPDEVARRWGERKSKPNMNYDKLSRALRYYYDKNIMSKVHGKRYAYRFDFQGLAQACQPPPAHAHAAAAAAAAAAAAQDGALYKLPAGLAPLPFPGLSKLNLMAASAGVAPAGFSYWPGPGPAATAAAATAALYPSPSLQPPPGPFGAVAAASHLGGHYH
How it was run: (§1)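 In yeast, human transcription factors were expressed with a GST fusion, then pulled down on glutathione beads and given DNA barcodes. Pooled with a tag-only sample, they were exposed to 200 nmole of a 16-mer random double-stranded DNA library (Tris/NaCl/DTT/glycerol buffer, room temperature, 30 min), washed, crosslinked with 0.1% formaldehyde, proximity-ligated using BsaI/T4 ligase for 1 h at 37 °C, PCR-amplified and read on an Illumina NextSeq500. Each hexamer's frequency of reads for a factor, divided by the matching frequency for the tag-only sample, gives the binding signal.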

ETV5 = ETV5 (Homo sapiens, UniProt P41161 1-510); settings: protein: recombinant; tags: N-terminal GST; dsDNA, one strand shown
How it was run: as §1

HSF1 = HSF1 (Homo sapiens, UniProt Q00613 1-529); settings: protein: recombinant; tags: N-terminal GST; chain copies: 3; dsDNA, one strand shown
How it was run: as §1

SPIC = target: T2, SPIC (Homo sapiens, UniProt Q8N5J4 1-248); settings: protein: recombinant; tags: N-terminal GST; dsDNA, one strand shown
T2 sequence: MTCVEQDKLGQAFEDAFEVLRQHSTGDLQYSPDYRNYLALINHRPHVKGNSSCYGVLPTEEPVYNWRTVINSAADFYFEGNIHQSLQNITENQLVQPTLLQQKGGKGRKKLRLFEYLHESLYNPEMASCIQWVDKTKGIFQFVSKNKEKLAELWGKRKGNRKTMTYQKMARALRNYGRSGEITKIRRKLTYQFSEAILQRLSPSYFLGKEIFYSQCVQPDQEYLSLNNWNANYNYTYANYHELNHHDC
How it was run: as §1

ELF4 = ELF4 (Homo sapiens, UniProt Q99607 1-663); settings: protein: recombinant; tags: N-terminal GST; dsDNA, one strand shown
How it was run: as §1

ELK4 = target: T3, ELK4 (Homo sapiens, UniProt P28324-2 1-405); settings: protein: recombinant; tags: N-terminal GST; dsDNA, one strand shown
T3 sequence: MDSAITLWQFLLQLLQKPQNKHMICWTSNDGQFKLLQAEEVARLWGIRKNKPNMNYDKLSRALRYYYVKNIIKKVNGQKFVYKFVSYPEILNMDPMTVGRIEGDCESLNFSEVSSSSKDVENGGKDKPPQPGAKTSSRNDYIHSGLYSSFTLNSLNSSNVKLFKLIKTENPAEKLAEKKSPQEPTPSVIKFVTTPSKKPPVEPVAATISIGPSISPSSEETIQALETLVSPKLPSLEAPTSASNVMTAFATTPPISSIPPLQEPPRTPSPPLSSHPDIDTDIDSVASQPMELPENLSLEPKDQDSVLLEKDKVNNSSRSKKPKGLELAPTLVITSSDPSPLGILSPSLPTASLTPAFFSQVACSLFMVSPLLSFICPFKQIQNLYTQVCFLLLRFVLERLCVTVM
How it was run: as §1

ETV2 = target: T4, ETV2 (Homo sapiens, UniProt O00321 1-342); settings: protein: recombinant; tags: N-terminal GST; dsDNA, one strand shown
T4 sequence: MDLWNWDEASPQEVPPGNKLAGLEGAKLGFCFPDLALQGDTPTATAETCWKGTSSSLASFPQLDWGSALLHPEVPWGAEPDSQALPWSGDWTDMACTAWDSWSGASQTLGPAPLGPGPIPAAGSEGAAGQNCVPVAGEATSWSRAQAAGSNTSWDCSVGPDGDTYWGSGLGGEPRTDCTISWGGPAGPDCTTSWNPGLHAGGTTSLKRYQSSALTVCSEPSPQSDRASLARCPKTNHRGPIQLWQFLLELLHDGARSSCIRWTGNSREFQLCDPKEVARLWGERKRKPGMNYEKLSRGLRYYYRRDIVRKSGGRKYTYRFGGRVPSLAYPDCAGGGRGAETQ
How it was run: as §1

ELF3 = target: T5, ELF3 (Homo sapiens, UniProt P78545 1-371); settings: protein: recombinant; tags: N-terminal GST; dsDNA, one strand shown
T5 sequence: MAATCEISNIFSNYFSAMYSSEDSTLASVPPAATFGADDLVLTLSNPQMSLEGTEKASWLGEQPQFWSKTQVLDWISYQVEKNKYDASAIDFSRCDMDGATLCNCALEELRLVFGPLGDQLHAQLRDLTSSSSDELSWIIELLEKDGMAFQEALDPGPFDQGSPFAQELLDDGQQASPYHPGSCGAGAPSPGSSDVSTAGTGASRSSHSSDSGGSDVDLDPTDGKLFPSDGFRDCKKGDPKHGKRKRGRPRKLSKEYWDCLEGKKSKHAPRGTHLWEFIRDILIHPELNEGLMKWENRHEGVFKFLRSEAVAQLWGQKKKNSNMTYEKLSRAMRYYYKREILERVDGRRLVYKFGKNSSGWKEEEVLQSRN
How it was run: as §1

CRX = CRX (Homo sapiens, UniProt O43186 1-299); settings: protein: recombinant; tags: N-terminal GST; dsDNA, one strand shown
How it was run: as §1

ETV1 = ETV1 (Homo sapiens, UniProt P50549 1-477); settings: protein: recombinant; tags: N-terminal GST; dsDNA, one strand shown
How it was run: as §1

ERF = target: T6, ERF (Homo sapiens, UniProt P50548 1-548); settings: protein: recombinant; tags: N-terminal GST; dsDNA, one strand shown
T6 sequence: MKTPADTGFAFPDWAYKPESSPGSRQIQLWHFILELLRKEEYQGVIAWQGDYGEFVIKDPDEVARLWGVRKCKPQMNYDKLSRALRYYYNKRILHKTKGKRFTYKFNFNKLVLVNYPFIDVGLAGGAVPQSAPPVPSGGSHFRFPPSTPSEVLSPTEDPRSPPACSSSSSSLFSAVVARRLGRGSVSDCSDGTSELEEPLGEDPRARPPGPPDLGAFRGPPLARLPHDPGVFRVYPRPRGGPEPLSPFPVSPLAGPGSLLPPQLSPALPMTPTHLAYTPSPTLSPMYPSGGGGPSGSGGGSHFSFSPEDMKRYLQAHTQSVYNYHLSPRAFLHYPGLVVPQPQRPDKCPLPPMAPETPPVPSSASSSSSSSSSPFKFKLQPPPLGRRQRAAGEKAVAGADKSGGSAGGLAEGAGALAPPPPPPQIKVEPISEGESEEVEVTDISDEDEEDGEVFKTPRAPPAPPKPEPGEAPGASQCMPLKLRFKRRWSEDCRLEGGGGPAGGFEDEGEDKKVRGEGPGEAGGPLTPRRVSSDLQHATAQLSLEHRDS
How it was run: as §1

ETV3L = target: T7, ETV3L (Homo sapiens, UniProt Q6ZN32 1-361); settings: protein: recombinant; tags: N-terminal GST; dsDNA, one strand shown
T7 sequence: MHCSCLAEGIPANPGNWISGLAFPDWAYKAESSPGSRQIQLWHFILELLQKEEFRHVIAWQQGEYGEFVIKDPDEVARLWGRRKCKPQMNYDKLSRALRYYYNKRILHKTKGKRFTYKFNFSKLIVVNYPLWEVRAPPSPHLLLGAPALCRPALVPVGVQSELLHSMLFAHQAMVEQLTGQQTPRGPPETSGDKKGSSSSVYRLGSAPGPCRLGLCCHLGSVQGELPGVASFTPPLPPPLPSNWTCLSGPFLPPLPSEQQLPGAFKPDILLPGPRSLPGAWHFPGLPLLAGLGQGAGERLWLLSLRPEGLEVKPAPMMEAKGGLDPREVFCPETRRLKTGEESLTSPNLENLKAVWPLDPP
How it was run: as §1

ETS2 = target: T8, ETS2 (Homo sapiens, UniProt P15036 1-469); settings: protein: recombinant; tags: N-terminal GST; dsDNA, one strand shown
T8 sequence: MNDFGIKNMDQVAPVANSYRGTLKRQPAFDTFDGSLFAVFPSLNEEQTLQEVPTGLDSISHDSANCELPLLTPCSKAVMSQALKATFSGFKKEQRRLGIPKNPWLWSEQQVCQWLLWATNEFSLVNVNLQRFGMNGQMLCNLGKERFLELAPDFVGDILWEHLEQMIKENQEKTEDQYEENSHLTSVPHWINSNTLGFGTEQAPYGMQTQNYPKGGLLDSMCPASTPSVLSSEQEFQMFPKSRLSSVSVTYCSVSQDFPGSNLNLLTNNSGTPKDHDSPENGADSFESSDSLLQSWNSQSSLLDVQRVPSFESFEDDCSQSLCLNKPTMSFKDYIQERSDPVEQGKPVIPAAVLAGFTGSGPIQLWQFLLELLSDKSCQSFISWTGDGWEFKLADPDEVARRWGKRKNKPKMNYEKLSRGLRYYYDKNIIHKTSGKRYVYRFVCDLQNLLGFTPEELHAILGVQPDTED
How it was run: as §1

SPDEF = target: T9, SPDEF (Homo sapiens, UniProt O95238 1-335); settings: protein: recombinant; tags: N-terminal GST; dsDNA, one strand shown
T9 sequence: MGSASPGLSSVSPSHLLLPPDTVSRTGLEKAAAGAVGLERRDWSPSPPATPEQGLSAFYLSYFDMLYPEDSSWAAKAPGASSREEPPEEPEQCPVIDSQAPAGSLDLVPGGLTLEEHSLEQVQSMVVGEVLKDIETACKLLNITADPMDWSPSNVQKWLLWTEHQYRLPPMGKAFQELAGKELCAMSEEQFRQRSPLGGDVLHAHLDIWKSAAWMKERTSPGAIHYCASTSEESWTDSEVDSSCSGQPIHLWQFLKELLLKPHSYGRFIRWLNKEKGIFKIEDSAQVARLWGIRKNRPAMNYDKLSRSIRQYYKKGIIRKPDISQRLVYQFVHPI
How it was run: as §1

ETV7 = target: T10, ETV7 (Homo sapiens, UniProt Q9Y603 1-341); settings: protein: recombinant; tags: N-terminal GST; dsDNA, one strand shown
T10 sequence: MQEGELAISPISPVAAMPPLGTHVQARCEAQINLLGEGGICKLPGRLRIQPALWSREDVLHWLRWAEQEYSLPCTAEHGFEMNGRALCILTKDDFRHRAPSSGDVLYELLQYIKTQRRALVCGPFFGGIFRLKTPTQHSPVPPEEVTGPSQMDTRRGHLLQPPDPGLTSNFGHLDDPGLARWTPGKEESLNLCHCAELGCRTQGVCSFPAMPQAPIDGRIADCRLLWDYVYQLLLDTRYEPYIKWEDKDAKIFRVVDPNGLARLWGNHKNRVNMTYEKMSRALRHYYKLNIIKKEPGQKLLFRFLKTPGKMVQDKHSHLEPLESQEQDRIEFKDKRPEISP
How it was run: as §1

ELF5 = target: T11, ELF5 (Homo sapiens, UniProt Q9UKW6-2 1-255); settings: protein: recombinant; tags: N-terminal GST; dsDNA, one strand shown
T11 sequence: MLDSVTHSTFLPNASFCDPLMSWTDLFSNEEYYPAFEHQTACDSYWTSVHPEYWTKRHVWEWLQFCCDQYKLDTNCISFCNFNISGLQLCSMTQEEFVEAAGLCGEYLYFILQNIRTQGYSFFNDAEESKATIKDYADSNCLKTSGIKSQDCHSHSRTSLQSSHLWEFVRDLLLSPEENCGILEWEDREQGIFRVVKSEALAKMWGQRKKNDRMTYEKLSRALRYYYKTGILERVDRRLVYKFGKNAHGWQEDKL
How it was run: as §1

ETV3 = target: T12, ETV3 (Homo sapiens, UniProt P41162-2 1-143); settings: protein: recombinant; tags: N-terminal GST; dsDNA, one strand shown
T12 sequence: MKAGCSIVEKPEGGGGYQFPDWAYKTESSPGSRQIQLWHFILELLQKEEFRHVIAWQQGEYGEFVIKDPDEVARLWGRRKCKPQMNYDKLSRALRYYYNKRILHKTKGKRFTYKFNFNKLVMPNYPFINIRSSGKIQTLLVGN
How it was run: as §1

ETV6 = ETV6 (Homo sapiens, UniProt P41212 1-452); settings: protein: recombinant; tags: N-terminal GST; dsDNA, one strand shown
How it was run: as §1

ETV1, sequence (P50549 whole entry): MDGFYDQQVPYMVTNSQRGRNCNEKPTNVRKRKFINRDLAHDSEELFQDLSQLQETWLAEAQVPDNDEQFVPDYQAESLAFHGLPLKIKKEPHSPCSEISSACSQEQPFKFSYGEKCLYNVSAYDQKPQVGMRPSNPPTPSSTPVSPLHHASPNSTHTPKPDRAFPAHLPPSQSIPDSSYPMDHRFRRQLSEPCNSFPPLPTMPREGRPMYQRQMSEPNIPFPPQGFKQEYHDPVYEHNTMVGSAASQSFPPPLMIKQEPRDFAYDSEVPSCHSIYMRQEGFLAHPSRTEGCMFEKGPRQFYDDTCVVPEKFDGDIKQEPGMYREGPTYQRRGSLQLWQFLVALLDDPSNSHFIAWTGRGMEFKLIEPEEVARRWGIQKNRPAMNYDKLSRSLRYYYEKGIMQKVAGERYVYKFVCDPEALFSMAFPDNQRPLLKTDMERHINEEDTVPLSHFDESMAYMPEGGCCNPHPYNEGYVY
ETV6, sequence (P41212 whole entry): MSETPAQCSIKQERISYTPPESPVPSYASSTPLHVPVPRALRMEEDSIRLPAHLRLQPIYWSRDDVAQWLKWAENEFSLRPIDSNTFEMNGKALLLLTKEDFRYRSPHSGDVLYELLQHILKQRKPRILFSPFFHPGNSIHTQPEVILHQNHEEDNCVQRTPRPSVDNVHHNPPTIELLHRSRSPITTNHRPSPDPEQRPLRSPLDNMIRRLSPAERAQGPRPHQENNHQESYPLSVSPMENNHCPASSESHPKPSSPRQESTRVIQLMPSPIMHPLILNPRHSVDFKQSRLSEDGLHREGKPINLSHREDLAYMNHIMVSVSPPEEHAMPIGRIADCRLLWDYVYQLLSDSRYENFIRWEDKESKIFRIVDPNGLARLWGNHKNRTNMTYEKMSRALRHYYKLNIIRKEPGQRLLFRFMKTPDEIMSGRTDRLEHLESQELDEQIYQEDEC
HSF1, sequence (Q00613 whole entry): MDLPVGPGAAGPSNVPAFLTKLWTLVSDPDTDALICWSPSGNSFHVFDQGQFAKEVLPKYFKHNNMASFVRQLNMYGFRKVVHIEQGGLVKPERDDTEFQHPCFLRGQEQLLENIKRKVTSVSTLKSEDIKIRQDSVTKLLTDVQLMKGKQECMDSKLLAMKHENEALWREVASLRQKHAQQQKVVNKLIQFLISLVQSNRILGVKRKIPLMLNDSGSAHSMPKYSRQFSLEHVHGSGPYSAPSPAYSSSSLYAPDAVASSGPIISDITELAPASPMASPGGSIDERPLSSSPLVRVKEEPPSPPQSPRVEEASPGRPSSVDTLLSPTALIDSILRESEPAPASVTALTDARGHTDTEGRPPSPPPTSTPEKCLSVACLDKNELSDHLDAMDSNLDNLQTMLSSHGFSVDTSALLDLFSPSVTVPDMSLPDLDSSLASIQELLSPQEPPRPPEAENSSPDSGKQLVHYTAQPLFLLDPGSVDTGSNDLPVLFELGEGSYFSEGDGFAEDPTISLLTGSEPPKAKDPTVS
CRX, sequence (O43186 whole entry): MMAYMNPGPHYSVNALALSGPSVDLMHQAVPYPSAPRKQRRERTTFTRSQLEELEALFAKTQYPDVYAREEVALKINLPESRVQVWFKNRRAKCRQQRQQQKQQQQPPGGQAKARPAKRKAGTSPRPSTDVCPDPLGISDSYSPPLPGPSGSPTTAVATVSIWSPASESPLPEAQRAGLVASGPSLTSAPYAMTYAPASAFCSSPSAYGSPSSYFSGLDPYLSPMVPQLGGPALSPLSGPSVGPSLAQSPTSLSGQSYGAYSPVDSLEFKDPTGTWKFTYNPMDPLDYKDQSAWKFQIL
ETV5, sequence (P41161 whole entry): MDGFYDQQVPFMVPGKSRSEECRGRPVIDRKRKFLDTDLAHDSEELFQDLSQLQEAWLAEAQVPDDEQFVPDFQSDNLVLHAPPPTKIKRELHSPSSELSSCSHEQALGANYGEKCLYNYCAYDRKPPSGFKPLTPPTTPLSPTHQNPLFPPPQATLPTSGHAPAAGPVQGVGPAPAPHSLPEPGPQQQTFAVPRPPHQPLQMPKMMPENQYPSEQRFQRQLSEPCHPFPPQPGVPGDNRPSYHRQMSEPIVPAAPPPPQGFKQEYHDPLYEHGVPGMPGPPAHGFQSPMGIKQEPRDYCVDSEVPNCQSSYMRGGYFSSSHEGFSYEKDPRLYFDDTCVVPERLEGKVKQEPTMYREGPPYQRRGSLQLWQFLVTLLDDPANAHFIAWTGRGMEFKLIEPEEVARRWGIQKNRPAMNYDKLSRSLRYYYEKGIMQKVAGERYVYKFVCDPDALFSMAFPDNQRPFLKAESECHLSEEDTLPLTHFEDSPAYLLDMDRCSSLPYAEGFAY
ELF4, sequence (Q99607 whole entry): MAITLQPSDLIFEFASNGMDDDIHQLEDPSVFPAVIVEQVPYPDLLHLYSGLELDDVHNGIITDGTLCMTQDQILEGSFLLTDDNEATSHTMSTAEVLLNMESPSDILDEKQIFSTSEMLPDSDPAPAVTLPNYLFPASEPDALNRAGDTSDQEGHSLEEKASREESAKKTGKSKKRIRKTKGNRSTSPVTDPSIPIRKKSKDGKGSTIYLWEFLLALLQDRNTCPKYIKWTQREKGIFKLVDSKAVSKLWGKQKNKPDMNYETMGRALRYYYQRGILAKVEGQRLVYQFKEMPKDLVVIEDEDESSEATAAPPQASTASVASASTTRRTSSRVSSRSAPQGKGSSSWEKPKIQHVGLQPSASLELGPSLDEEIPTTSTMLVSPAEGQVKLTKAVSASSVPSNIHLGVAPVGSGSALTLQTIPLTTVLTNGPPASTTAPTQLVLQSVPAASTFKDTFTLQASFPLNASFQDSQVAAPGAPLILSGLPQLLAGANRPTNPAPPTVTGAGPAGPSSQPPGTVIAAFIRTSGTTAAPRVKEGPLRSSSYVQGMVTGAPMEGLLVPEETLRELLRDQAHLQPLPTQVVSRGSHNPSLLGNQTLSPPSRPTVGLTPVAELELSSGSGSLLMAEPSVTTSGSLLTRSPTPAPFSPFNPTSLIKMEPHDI

ATCCTT was tested, and the binding signal (FEV) was 1.64 fold enrichment (6-mer frequency, TF over GST control), the binding signal (ETV5) was 1.67 fold enrichment (6-mer frequency, TF over GST control) and the binding signal (HSF1) was 1.98 fold enrichment (6-mer frequency, TF over GST control). The binding signal (SPIC) was 1.74 fold enrichment (6-mer frequency, TF over GST control), the binding signal (ELF4) was 1.7 fold enrichment (6-mer frequency, TF over GST control) and the binding signal (ELK4) was 1.77 fold enrichment (6-mer frequency, TF over GST control). The binding signal (ETV2) was 1.57 fold enrichment (6-mer frequency, TF over GST control), the binding signal (ELF3) was 1.47 fold enrichment (6-mer frequency, TF over GST control) and the binding signal (CRX) was 2.37 fold enrichment (6-mer frequency, TF over GST control). For the same sequence, the binding signal (ETV1) was 1.67 fold enrichment (6-mer frequency, TF over GST control), the binding signal (ERF) was 1.56 fold enrichment (6-mer frequency, TF over GST control) and the binding signal (ETV3L) was 1.58 fold enrichment (6-mer frequency, TF over GST control). The binding signal (ETS2) was 1.47 fold enrichment (6-mer frequency, TF over GST control), the binding signal (SPDEF) was 2.13 fold enrichment (6-mer frequency, TF over GST control) and the binding signal (ETV7) was 1.49 fold enrichment (6-mer frequency, TF over GST control). The binding signal (ELF5) was 2.26 fold enrichment (6-mer frequency, TF over GST control), the binding signal (ETV3) was 1.84 fold enrichment (6-mer frequency, TF over GST control) and the binding signal (ETV6) was 1.68 fold enrichment (6-mer frequency, TF over GST control).
